# Reference: ChEMBL document CHEMBL3433997, “St. Jude Leishmania screening dataset” (2016)
# Legend:
# Format in all cases: functional
# [1] = molecular target: Solute carrier family 2, facilitated glucose transporter member 1 (Homo sapiens) (UniProt P11166); assay: ST_JUDE_LEISH: Cytotoxicity at 2uM final concentration against transgenic Leishmania Mexicana promastigotes LmGLUT1 that are glucose transport deficient and complemented with the human glucose transporter GLUT1. Activity is measured by DNA content using SYBR green in vitro
# [2] = molecular target: Hexose transporter 1 (Plasmodium falciparum) (UniProt O97467); assay: ST_JUDE_LEISH: Cytotoxicity at 2uM final concentration against transgenic Leishmania Mexicana promastigotes LmPfHT that are glucose transport deficient and complemented with the Plasmodium falciparum hexose transporter. Activity is measured by DNA content using SYBR green in vitro
# [3] = molecular target: Glucose transporter (Leishmania mexicana) (UniProt O61059); assay: ST_JUDE_LEISH: Cytotoxicity at 2uM final concentration against transgenic Leishmania Mexicana promastigotes LmGT2 that are glucose transport deficient and complemented with the L. Mexicana glucose transporter 2. Activity is measured by DNA content using SYBR green in vitro
# Chain of Solute carrier family 2, facilitated glucose transporter member 1 (Homo sapiens) (P11166 whole entry): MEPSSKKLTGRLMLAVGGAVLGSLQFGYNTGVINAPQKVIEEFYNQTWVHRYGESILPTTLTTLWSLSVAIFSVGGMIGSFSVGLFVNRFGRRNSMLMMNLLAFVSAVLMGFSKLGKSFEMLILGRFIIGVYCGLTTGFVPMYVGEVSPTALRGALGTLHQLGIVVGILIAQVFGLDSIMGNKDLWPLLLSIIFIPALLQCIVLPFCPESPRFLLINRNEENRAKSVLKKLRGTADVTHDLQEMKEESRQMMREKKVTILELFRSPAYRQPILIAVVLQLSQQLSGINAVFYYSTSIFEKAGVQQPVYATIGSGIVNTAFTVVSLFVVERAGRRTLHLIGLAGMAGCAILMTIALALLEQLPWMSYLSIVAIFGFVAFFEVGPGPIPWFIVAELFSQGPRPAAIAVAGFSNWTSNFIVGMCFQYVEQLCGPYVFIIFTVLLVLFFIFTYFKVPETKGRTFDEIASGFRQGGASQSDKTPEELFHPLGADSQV
structure (smiles),measurement,setting,value
CN(C)S(=O)(=O)n1ccc2c3c(N)nc(N)nc3ccc21,inhibition,[1],44.3%
same,inhibition,[2],46.3%
same,inhibition,[3],29.3%
O=C(C=Cc1cn(-c2ccccc2)nc1-c1ccccc1)N1CCN(c2ccncc2)CC1,inhibition,[1],5.75%
same,inhibition,[2],5.64%
same,inhibition,[3],4.62%
Fc1ccc(C=NNc2nc3ccccc3[nH]2)cc1,inhibition,[1],16.4%
same,inhibition,[2],13.1%
same,inhibition,[3],12.1%
CC(Cc1ccc(C(=O)OCCOC(=O)c2ccc(CC(C)NCC(O)c3cccc(C(F)(F)F)c3)cc2)cc1)NCC(O)c1cccc(C(F)(F)F)c1 (stereo unspecified),inhibition,[1],1.7%
same,inhibition,[2],-0.31%
same,inhibition,[3],2.65%
COc1cc(C2C(Oc3ccccc3)C(=O)N2Cc2ccc(F)cc2)cc(OC)c1OC (stereo unspecified),inhibition,[1],3.73%
same,inhibition,[2],3.29%
same,inhibition,[3],2.56%
Cc1[nH]c(C)c(-c2ccc(-c3ccccc3C(F)(F)F)nc2)c(=O)c1Br,inhibition,[1],2.64%
same,inhibition,[2],3.67%
same,inhibition,[3],0.55%
c1cc(CN2CCCCC2)cc(-c2cccc(-c3nc4ccccc4[nH]3)c2)c1,inhibition,[1],1.27%
same,inhibition,[2],2.94%
same,inhibition,[3],-0.15%
COc1cccc(N(CCCN2C(=O)c3cccc4cccc(c34)C2=O)C(=O)c2ccccc2C)c1,inhibition,[1],5.96%
same,inhibition,[2],7.4%
same,inhibition,[3],0.69%
CC(=O)Nc1cc(C(=O)Nc2cccc(-c3cccc(-c4nc5cc(C(F)(F)F)ccc5[nH]4)c3)c2)ccc1C,inhibition,[1],7.57%
same,inhibition,[2],6.52%
same,inhibition,[3],1.84%
Clc1ccccc1C=NN=c1cc[nH]c2ccccc12,inhibition,[1],3.99%
same,inhibition,[2],5.58%
same,inhibition,[3],5.41%
COc1cc(Nc2nccc(N3CCC(NC(=O)C(C)c4ccc(Cl)cc4)C3)n2)cc(OC)c1OC (stereo unspecified),inhibition,[1],0.95%
same,inhibition,[2],-0.55%
same,inhibition,[3],1.19%
COc1ccc(-c2cnc(N)c(-c3ccc(O)c(OC)c3)c2)cn1,inhibition,[1],0.58%
same,inhibition,[2],0.38%
same,inhibition,[3],1.13%
